Biological target: POU1 (OCT1 POU domain);BOB1 (OBF1, OCA-B) (human;human, UniProt P14859;Q16633 260-458;1-256, |)
Assay: EMSA-SELEX-seq; with BOB1 (ternary complex band); 20 mM Tris-HCl pH 7.6, 140 mM NaCl, 10% glycerol, 0.5 mM EDTA, 0.05% Triton X-100, 0.1 mg/mL BSA, 0.1 mg/mL poly(dI-dC), 5 mM DTT, room temperature, 20 min; high values mean tight binding
Details: protein: recombinant;recombinant; copies: 1;1; dsDNA, one strand shown
Method in brief: (§1)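 Binding preference is the percentage of sequenced 8-mers matching a motif pattern. Tagged POU-domain proteins expressed in E. coli BL21 were purified under denaturing conditions and renatured. For binding, 30 ng protein met 300 ng of a PCR-amplified double-stranded random 35-nt library, with or without 28 ng coactivator protein, in 20 μL Tris–HCl pH 7.6 binding buffer for 20 min at RT. Complex bands were cut from native 6% PAGE, eluted and PCR-amplified over four rounds, then Illumina-sequenced.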

Question: How did the binding signal turn out when ACTTGAAC was run?
Answer: 0.018 % of ANNNNAAN 8-mers

Question: AGAGCAAG was tested. Which binding signal did it give?
Answer: 0.0191 % of ANNNNAAN 8-mers

Question: How did the binding signal turn out when ACAGAAAG was run?
Answer: 0.0281 % of ANNNNAAN 8-mers

Question: With ACCAAAAC as the sequence, how does the binding signal read?
Answer: 0.032 % of ANNNNAAN 8-mers

Question: With AAGGCAAG as the sequence, how does the binding signal read?
Answer: 0.0328 % of ANNNNAAN 8-mers

Question: Which binding signal does the source give for AGTACAAT here?
Answer: 0.0386 % of ANNNNAAN 8-mers

Question: How did the binding signal turn out when AGGTTAAA was run?
Answer: 0.0578 % of ANNNNAAN 8-mers

Question: With ATGTCAAT as the sequence, how does the binding signal read?
Answer: 0.0722 % of ANNNNAAN 8-mers

Question: Which binding signal does the source give for AATGAAAG here?
Answer: 0.0901 % of ANNNNAAN 8-mers

Question: Which binding signal does the source give for AGAACAAG here?
Answer: 0.0219 % of ANNNNAAN 8-mers

Question: For ACATAAAC, which binding signal is on record?
Answer: 0.0652 % of ANNNNAAN 8-mers

Question: ACGACAAA was tested. Which binding signal did it give?
Answer: 0.0222 % of ANNNNAAN 8-mers

Question: How did the binding signal turn out when ACCGTAAG was run?
Answer: 0.0195 % of ANNNNAAN 8-mers

Question: How did the binding signal turn out when AGAGAAAA was run?
Answer: 0.0574 % of ANNNNAAN 8-mers

Question: With ATGCGAAA as the sequence, how does the binding signal read?
Answer: 0.0648 % of ANNNNAAN 8-mers

Question: How did the binding signal turn out when ATCAGAAG was run?
Answer: 0.0359 % of ANNNNAAN 8-mers

Question: For ACCCTAAT, which binding signal is on record?
Answer: 0.0273 % of ANNNNAAN 8-mers

Question: How did the binding signal turn out when AACACAAC was run?
Answer: 0.014 % of ANNNNAAN 8-mers

Question: Which binding signal does the source give for ACCTAAAA here?
Answer: 0.0254 % of ANNNNAAN 8-mers

Question: For ATACTAAG, which binding signal is on record?
Answer: 0.0441 % of ANNNNAAN 8-mers

Question: How did the binding signal turn out when ATCTAAAT was run?
Answer: 0.123 % of ANNNNAAN 8-mers

Question: How did the binding signal turn out when AGCAAAAT was run?
Answer: 0.107 % of ANNNNAAN 8-mers

Question: How did the binding signal turn out when AGGAAAAG was run?
Answer: 0.133 % of ANNNNAAN 8-mers

Question: With ACTAGAAG as the sequence, how does the binding signal read?
Answer: 0.03 % of ANNNNAAN 8-mers

Question: How did the binding signal turn out when AAATCAAG was run?
Answer: 0.132 % of ANNNNAAN 8-mers

Question: How did the binding signal turn out when AATTTAAA was run?
Answer: 0.303 % of ANNNNAAN 8-mers

Question: For ATGCAAAC, which binding signal is on record?
Answer: 1.35 % of ANNNNAAN 8-mers

Question: Which binding signal does the source give for AGTCTAAC here?
Answer: 0.0199 % of ANNNNAAN 8-mers

Question: For AACCAAAG, which binding signal is on record?
Answer: 0.0539 % of ANNNNAAN 8-mers

Question: How did the binding signal turn out when ATCGGAAT was run?
Answer: 0.0581 % of ANNNNAAN 8-mers

Question: With AGCCAAAG as the sequence, how does the binding signal read?
Answer: 0.0363 % of ANNNNAAN 8-mers

Question: For ATACCAAG, which binding signal is on record?
Answer: 0.0238 % of ANNNNAAN 8-mers

Question: Which binding signal does the source give for AATTAAAC here?
Answer: 0.0905 % of ANNNNAAN 8-mers

Question: Which binding signal does the source give for ATCTAAAA here?
Answer: 0.0535 % of ANNNNAAN 8-mers

Question: How did the binding signal turn out when ATTAAAAA was run?
Answer: 0.114 % of ANNNNAAN 8-mers

Question: AGAGTAAT was tested. Which binding signal did it give?
Answer: 0.0499 % of ANNNNAAN 8-mers

Question: For AACGGAAC, which binding signal is on record?
Answer: 0.025 % of ANNNNAAN 8-mers

Question: ACCGGAAC was tested. Which binding signal did it give?
Answer: 0.0133 % of ANNNNAAN 8-mers

Question: With AAGCAAAG as the sequence, how does the binding signal read?
Answer: 0.125 % of ANNNNAAN 8-mers

Biological target: T1, POU2 (OCT2 POU domain);BOB1 (OBF1, OCA-B) (human;human, UniProt P09086;Q16633 175-386;1-256, |)
T1 sequence 1: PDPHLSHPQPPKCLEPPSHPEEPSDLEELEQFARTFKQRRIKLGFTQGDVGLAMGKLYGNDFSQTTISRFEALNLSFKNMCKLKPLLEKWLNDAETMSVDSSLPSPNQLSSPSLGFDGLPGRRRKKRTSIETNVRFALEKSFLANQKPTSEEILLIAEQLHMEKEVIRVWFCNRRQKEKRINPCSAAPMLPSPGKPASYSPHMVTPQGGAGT
T1 sequence 2: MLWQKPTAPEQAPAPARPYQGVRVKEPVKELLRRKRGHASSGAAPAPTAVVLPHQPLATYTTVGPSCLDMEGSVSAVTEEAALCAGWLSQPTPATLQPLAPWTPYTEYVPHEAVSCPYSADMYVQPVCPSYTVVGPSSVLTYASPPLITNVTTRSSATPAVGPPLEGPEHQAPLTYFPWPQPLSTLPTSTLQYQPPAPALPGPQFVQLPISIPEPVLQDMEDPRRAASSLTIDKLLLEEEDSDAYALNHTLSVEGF
Assay: as above
Details: protein: recombinant;recombinant; copies: 1;1; dsDNA, one strand shown
Method in brief: as §1

Question: For ACTTGAAC, which binding signal is on record?
Answer: 0.0314 % of ANNNNAAN 8-mers

Question: How did the binding signal turn out when AGAGCAAG was run?
Answer: 0.0132 % of ANNNNAAN 8-mers

Question: For ACAGAAAG, which binding signal is on record?
Answer: 0.0239 % of ANNNNAAN 8-mers

Question: For ACCAAAAC, which binding signal is on record?
Answer: 0.0206 % of ANNNNAAN 8-mers

Question: With AAGGCAAG as the sequence, how does the binding signal read?
Answer: 0.0256 % of ANNNNAAN 8-mers

Question: Which binding signal does the source give for AGTACAAT here?
Answer: 0.0462 % of ANNNNAAN 8-mers

Question: With AGGTTAAA as the sequence, how does the binding signal read?
Answer: 0.052 % of ANNNNAAN 8-mers

Question: With ATGTCAAT as the sequence, how does the binding signal read?
Answer: 0.0743 % of ANNNNAAN 8-mers

Question: For AATGAAAG, which binding signal is on record?
Answer: 0.0718 % of ANNNNAAN 8-mers

Question: How did the binding signal turn out when AGAACAAG was run?
Answer: 0.0231 % of ANNNNAAN 8-mers

Question: With ACATAAAC as the sequence, how does the binding signal read?
Answer: 0.0751 % of ANNNNAAN 8-mers

Question: ACGACAAA was tested. Which binding signal did it give?
Answer: 0.0256 % of ANNNNAAN 8-mers

Question: For ACCGTAAG, which binding signal is on record?
Answer: 0.0281 % of ANNNNAAN 8-mers

Question: How did the binding signal turn out when AGAGAAAA was run?
Answer: 0.0504 % of ANNNNAAN 8-mers

Question: Which binding signal does the source give for ATGCGAAA here?
Answer: 0.0743 % of ANNNNAAN 8-mers

Question: For ATCAGAAG, which binding signal is on record?
Answer: 0.033 % of ANNNNAAN 8-mers

Question: For ACCCTAAT, which binding signal is on record?
Answer: 0.0223 % of ANNNNAAN 8-mers

Question: With AACACAAC as the sequence, how does the binding signal read?
Answer: 0.0272 % of ANNNNAAN 8-mers

Question: With ACCTAAAA as the sequence, how does the binding signal read?
Answer: 0.0157 % of ANNNNAAN 8-mers

Question: ATACTAAG was tested. Which binding signal did it give?
Answer: 0.0438 % of ANNNNAAN 8-mers

Question: With ATCTAAAT as the sequence, how does the binding signal read?
Answer: 0.123 % of ANNNNAAN 8-mers

Question: For AGCAAAAT, which binding signal is on record?
Answer: 0.0759 % of ANNNNAAN 8-mers

Question: For AGGAAAAG, which binding signal is on record?
Answer: 0.0702 % of ANNNNAAN 8-mers

Question: For ACTAGAAG, which binding signal is on record?
Answer: 0.0231 % of ANNNNAAN 8-mers

Question: How did the binding signal turn out when AAATCAAG was run?
Answer: 0.128 % of ANNNNAAN 8-mers

Question: For AATTTAAA, which binding signal is on record?
Answer: 0.312 % of ANNNNAAN 8-mers

Question: With ATGCAAAC as the sequence, how does the binding signal read?
Answer: 1.27 % of ANNNNAAN 8-mers

Question: Which binding signal does the source give for AGTCTAAC here?
Answer: 0.0231 % of ANNNNAAN 8-mers

Question: With AACCAAAG as the sequence, how does the binding signal read?
Answer: 0.0231 % of ANNNNAAN 8-mers

Question: With ATCGGAAT as the sequence, how does the binding signal read?
Answer: 0.0768 % of ANNNNAAN 8-mers

Question: Which binding signal does the source give for AGCCAAAG here?
Answer: 0.019 % of ANNNNAAN 8-mers

Question: How did the binding signal turn out when ATACCAAG was run?
Answer: 0.0305 % of ANNNNAAN 8-mers

Question: For AATTAAAC, which binding signal is on record?
Answer: 0.0966 % of ANNNNAAN 8-mers

Question: Which binding signal does the source give for ATCTAAAA here?
Answer: 0.0669 % of ANNNNAAN 8-mers

Question: For ATTAAAAA, which binding signal is on record?
Answer: 0.09 % of ANNNNAAN 8-mers

Question: How did the binding signal turn out when AGAGTAAT was run?
Answer: 0.0537 % of ANNNNAAN 8-mers

Question: How did the binding signal turn out when AACGGAAC was run?
Answer: 0.0206 % of ANNNNAAN 8-mers

Question: For ACCGGAAC, which binding signal is on record?
Answer: 0.0124 % of ANNNNAAN 8-mers

Question: AAGCAAAG was tested. Which binding signal did it give?
Answer: 0.0537 % of ANNNNAAN 8-mers

Reference: PMC10812921, “Transcriptional Coactivator BOB1 (OBF1, OCA-B) Modulates the Specificity of DNA Recognition by the POU-Domain Factors OCT1 and OCT2 in a Monomeric Configuration”
